Measurements published in PubChem BioAssay AID1778 (Sanford-Burnham Center for Chemical Genomics, 2009).
The whole screen tested about 290,000 compounds, of which about 260 (0.09%) were called active. This is one part of a sample in which actives are shown more often than they occur. No stated cut-off is given here; in the data, active means inhibition above about 50%; inactive means the rest. Entries with a potency or affinity are not part of this list.

molecular target: Kappa-type opioid receptor (Homo sapiens) (UniProt P41145); experiment: KOR antagonists, beta-arrestin recruitment, cell-based, luminescence, uHTS (AID 1778); settings: antagonist mode, stronger effect = higher value; at 10 µM unless noted
Sequence (P41145 whole entry, looked up): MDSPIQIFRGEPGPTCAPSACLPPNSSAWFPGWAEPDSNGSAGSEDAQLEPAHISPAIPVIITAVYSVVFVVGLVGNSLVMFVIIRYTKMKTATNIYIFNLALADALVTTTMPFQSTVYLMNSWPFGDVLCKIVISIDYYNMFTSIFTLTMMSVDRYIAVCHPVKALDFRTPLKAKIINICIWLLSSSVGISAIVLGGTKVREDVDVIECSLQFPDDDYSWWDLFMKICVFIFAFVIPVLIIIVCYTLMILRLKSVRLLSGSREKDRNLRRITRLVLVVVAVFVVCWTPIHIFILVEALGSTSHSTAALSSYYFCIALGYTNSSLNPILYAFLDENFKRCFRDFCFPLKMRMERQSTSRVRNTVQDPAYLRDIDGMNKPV

SMILES	inhibition
O=C(c1cc(F)ccc1F)C1CCCN(C(=O)CCCN2CCCCC2=O)C1 (stereo unspecified)	20.7% (inactive)
CCNCc1cc(Cl)c(OCc2ccccc2)c(OCC)c1	12.3% (inactive)
Cc1ccc(NC2=C(Cl)C(=O)c3ccccc3C2=O)cc1	37.4% (inactive)
Cc1ccc(S(=O)(=O)N(Cc2cc3ccc(C)cc3[nH]c2=O)c2ccccc2)cc1	17.5% (inactive)
COc1ccc(CC(=O)Nc2ccc(OC)nc2)cc1	35.7% (inactive)
Cc1ccc(Cl)cc1NC(=S)Nn1cnnc1	-13.2% (inactive)
Cc1ccc(O)c(CO)n1	0.6% (inactive)
Cc1cccnc1Nc1nc(-c2ccccc2)cs1	1.5% (inactive)
Cc1nc(-c2noc(-c3ccc(Cl)cc3)n2)c(C(F)(F)F)o1	31.9% (inactive)
COc1ccccc1CCNC(=O)C(=O)NCC1OCCN1S(=O)(=O)c1cc(F)ccc1F (stereo unspecified)	-43.3% [at 20 µM] (inactive)
CCN=c1scc(-c2ccc3c(c2)NC(=O)CO3)n1N=C1CCCC1	15.3% (inactive)
Cc1ccc(C(=O)Nc2nnc(-c3ccco3)o2)cc1	14.7% (inactive)
COc1ccc(N(C(=O)c2ccco2)S(=O)(=O)c2ccccc2)cc1	-19.2% (inactive)
CC1(C)CC(=O)C(/C=N/c2ccccn2)=C(O)C1	40.5% (inactive)
COc1ccc(OC)c(NC(=O)c2cc3sccc3n2C)c1	9.4% (inactive)
COc1ccc(CCN2C(=O)C(Oc3ccccc3C)C2c2ccc3c(c2)OCO3)cc1 (stereo unspecified)	-11% (inactive)
COc1ccccc1N=Nc1ccc(O)c2ncccc12	-19.2% (inactive)
Nc1ccc(N=Nc2ccccc2)c2cccnc12	-4.3% (inactive)
COc1ccc(N=Nc2nc(-c3ccccc3)c(-c3ccccc3)[nH]2)cc1	28.4% (inactive)
Oc1csc(Cc2nc(-c3ccccc3F)cs2)n1	-33.9% (inactive)
N#CCCN(NC1=NS(=O)(=O)c2ccccc21)C(=O)c1ccccc1Br	8.1% (inactive)
O=C(Nc1nnc(SCc2ccc(F)cc2)s1)c1cccnc1Cl	13% (inactive)

SMILES	inhibition
O=C(O)c1cccc(Nc2cc(Cl)c3nonc3c2[N+](=O)[O-])c1	4.3% (inactive)
O=S(=O)(NCCc1ccccc1)c1ccc(-n2cnnn2)cc1	-7.2% (inactive)
C/C(=N\NC(=O)c1nnn(-c2nonc2N)c1-c1ccc2c(c1)OCO2)c1cccs1	-7.9% (inactive)
O=C(N/N=C/c1cc(Br)cc([N+](=O)[O-])c1O)c1ccc(NC(=O)c2ccc(F)cc2)cc1	-22.2% (inactive)
Cn1ccnc1Sc1ccccc1[N+](=O)[O-]	6.9% (inactive)
Cc1ccc(SC[C@H](CC(C)C)N2CCN(C)CCC2=O)cc1	30.9% (inactive)
O=C(NCc1ccco1)C(=O)c1cn(CC(=O)N2CCCC2)c2ccccc12	-7.4% (inactive)
Cc1cccc(CSc2ccc3nnc(-c4ccccn4)n3n2)c1	8.5% (inactive)
Cc1ccc(NC(=S)NCCN2CCOCC2)cc1C	16.7% (inactive)
Cc1cccc(NC(=O)CSc2cccc3cccnc23)c1	-3% (inactive)
Oc1[nH]c(N=C2N=c3ccccc3=N2)c2ccccc12	59.4% (active)
O=C1CCCC(=NCc2ccco2)C1	-29.5% (inactive)
Cc1ccc(-c2csc(N3C(=N)SCC3=O)n2)cc1	26.9% (inactive)
CN(NC(=O)COc1ccccc1)c1ccccc1	5.9% (inactive)
Cc1ccc(NC(=O)CCCCCN2C(=O)[C@@H]3Cc4ccccc4CN3C2=O)c(C)c1	26.6% (inactive)
Oc1[nH]c2ccccc2c1C=Nc1ccc2c(c1)OCCO2	0.8% (inactive)
O=C(NNC1=Nc2ccccc2SC1)c1ccccc1F	10.4% (inactive)
O=C(Sc1cccc2cccnc12)c1ccc(F)cc1	73.6% (active)
CC(=O)N1CCc2cc(S(=O)(=O)NC(Cc3ccccc3)C(=O)NCCN3CCCCC3C)ccc21 (stereo unspecified)	15% (inactive)
CCOc1ccc2nc(NC(=O)c3cnccn3)sc2c1	-3.8% (inactive)
Cc1c(NS(=O)(=O)c2cccs2)cccc1-c1nc2cccnc2s1	6.3% (inactive)
Cn1c(=O)n(CCN2CCOCC2)c(=O)c2c1nc1n2CCCN1c1ccccc1	51.1% (active)

SMILES	inhibition
CN(C)S(=O)(=O)c1cccc(N=C2SCCN2Cc2ccccc2)c1	-13.6% (inactive)
O=C(COC(=O)c1c(F)cccc1F)NCCNC(=O)COC(=O)c1c(F)cccc1F	-58.8% (inactive)
NC(=S)N=Nc1c(O)[nH]c2ccccc12	18.5% (inactive)
O=C(NCCc1nnc2ccc(N3CCCCCC3)nn12)c1ccccc1	-2.6% (inactive)
Cn1ccnc1Sc1cc(NCCCO)c([N+](=O)[O-])c2nonc12	41.5% (inactive)
Oc1[nH]c(=S)sc1C=C1N=c2ccccc2=N1	6.5% (inactive)
O=C(O)c1ccccc1Nc1cc(Cl)c2nonc2c1[N+](=O)[O-]	34.1% (inactive)
CCOC(=O)c1cc(-c2ccc(N3CCOCC3)cc2)nn1-c1ccc(F)cc1F	21.8% (inactive)
CC1(C)Cc2c(sc3c4nnnn4c4nnnn4c23)CO1	56.4% (active)
O=C(NNC(=O)c1ccccc1[N+](=O)[O-])c1ccccn1	-1.3% [at 20 µM] (inactive)
O=C(CSc1nc2ccsc2c(=O)n1CC1CCC(C(=O)O)CC1)c1ccc(F)cc1 (stereo unspecified)	18.5% (inactive)
CC(C)Oc1ccc(N2CC(C(=O)Nc3ccccn3)CC2=O)cc1 (stereo unspecified)	19.8% [at 20 µM] (inactive)
O=C(CNC(=O)c1ccco1)OCC(=O)c1ccc(Br)cc1	-35% (inactive)
CCOCCCNC(=O)C(c1ccc(C)cc1)N(Cc1ccc2c(c1)OCO2)C(=O)CNC(C)=O (stereo unspecified)	-0.2% (inactive)
O=C1C(Oc2ccccc2)C(c2ccc3c(c2)OCO3)N1CCc1ccc(F)cc1 (stereo unspecified)	64% (active)
O=C(Nc1nc2ccc(F)cc2s1)c1cccs1	-4.2% (inactive)
O=C(Nc1nnc(-c2cccs2)o1)c1cccc(C(F)(F)F)c1	100% (active)
Cn1cccc1CNC(=S)Nc1ccccc1Cl	28.1% (inactive)
CC(NC(=O)c1cc2cc([N+](=O)[O-])ccc2oc1=O)C1CCCO1 (stereo unspecified)	-4.3% [at 20 µM] (inactive)
C/C(=N\NC(=O)C1COc2ccccc2O1)c1ccc(C)o1 (stereo unspecified)	13.3% (inactive)
O=C1C(Cl)=C(Nc2ccccc2)C(=O)c2ccccc21	15.5% (inactive)
CN1CC(=O)N(CC(=O)NCc2ccc(F)cc2)c2ccccc2C1=O	3% (inactive)
